# Assay results from the supplement of paper PMC10849652.
# About 8,800 targets were measured; listed, in parts, are those with a hit and a random draw of the rest. About 0.5% of all pairs of compound and target were hits. Values without a mark were called inactive.
# Columns and labels:
# Assay in all cases: log2 fold change, soluble protein after heating vs DMSO (PISA); higher = thermal stabilisation; K562 lysate, 10 uM; active = over 0.2 and 3.5 SD of the protein, either way, in both replicates (recomputed)
# alvocidib = compound: CN1CC[C@H](c2c(O)cc(O)c3c(=O)cc(-c4ccccc4Cl)oc23)[C@H](O)C1 [alvocidib]
# Summary of the method: (§1)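 Pellets of K562 cells were dounce-homogenised in PBS pH 7.4 with 1 mM MgCl2, and the crude extract was held at 1 mg/mL protein for a 30 min treatment with 10 μM compound. Aliquots were heated for 3 min over 48°C-58°C and pooled before NP-40 was added to 0.5% at 4°C. The supernatant from 21,000xg for 90 min was quantified by TMTpro 16plex LC-MS/MS with channel sums equalised. Values are reported from duplicates as log-two fold change in thermal stability relative to solvent controls.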
# Tubastatin A = compound: CN1CCc2c(c3ccccc3n2Cc2ccc(C(=O)NO)cc2)C1 [Tubastatin A]
# Summary of the method: as §1
# [1] = compound: CNC(=O)C1=CC=CC=C1NC2=NC(=NC=C2Cl)NC3=C(C=C(C=C3)N4CCOCC4)OC
# Summary of the method: as §1
# defactinib = compound: CNC(=O)c1ccc(Nc2ncc(C(F)(F)F)c(NCc3nccnc3N(C)S(C)(=O)=O)n2)cc1 [defactinib]
# Summary of the method: as §1
# [2] = compound: CNc1nc(-c2ccc3c(N)n[nH]c3c2)cc(N2C[C@@H](C(=O)NC3CCCCC3)CC[C@H]2C)n1
# Summary of the method: as §1
# encorafenib = compound: COC(=O)N[C@@H](C)CNc1nccc(-c2cn(C(C)C)nc2-c2cc(Cl)cc(NS(C)(=O)=O)c2F)n1 [encorafenib]
# Summary of the method: as §1
# [3] = compound: COC(=O)[C@H](CCSC)NC(=O)C1=C(C=C(C=C1)NC[C@H](CS)N)C2=CC=CC=C2
# Summary of the method: as §1
# alisertib = compound: COc1cc(Nc2ncc3c(n2)-c2ccc(Cl)cc2C(c2c(F)cccc2OC)=NC3)ccc1C(=O)O [alisertib]
# Summary of the method: as §1
# [4] = compound: COc1cc2nc(-c3cc(F)ccc3O)nc(N[C@@H]3CNC[C@H]3C(C)(C)O)c2cc1OC
# Summary of the method: as §1
# gefitinib = compound: COc1cc2ncnc(Nc3ccc(F)c(Cl)c3)c2cc1OCCCN1CCOCC1 [gefitinib]
# Summary of the method: as §1
# lapatinib = compound: CS(=O)(=O)CCNCc1ccc(-c2ccc3ncnc(Nc4ccc(OCc5cccc(F)c5)c(Cl)c4)c3c2)o1 [lapatinib]
# Summary of the method: as §1
# pictilisib = compound: CS(=O)(=O)N1CCN(Cc2cc3nc(-c4cccc5[nH]ncc45)nc(N4CCOCC4)c3s2)CC1 [pictilisib]
# Summary of the method: as §1
# crizotinib = compound: C[C@@H](Oc1cc(-c2cnn(C3CCNCC3)c2)cnc1N)c1c(Cl)ccc(F)c1Cl [crizotinib]
# Summary of the method: as §1
# [5] = compound: C[C@H](C1=CC=C(C=C1)C(=O)NC2=C3C=CNC3=NC=C2)N
# Summary of the method: as §1
# duvelisib = compound: C[C@H](Nc1ncnc2nc[nH]c12)c1cc2cccc(Cl)c2c(=O)n1-c1ccccc1 [duvelisib]
# Summary of the method: as §1
# gandotinib = compound: Cc1cc(Nc2cc(CN3CCOCC3)c3nc(C)c(Cc4ccc(Cl)cc4F)n3n2)n[nH]1 [gandotinib]
# Summary of the method: as §1
# tozasertib = compound: Cc1cc(Nc2cc(N3CCN(C)CC3)nc(Sc3ccc(NC(=O)C4CC4)cc3)n2)n[nH]1 [tozasertib]
# Summary of the method: as §1
# doramapimod = compound: Cc1ccc(-n2nc(C(C)(C)C)cc2NC(=O)Nc2ccc(OCCN3CCOCC3)c3ccccc23)cc1 [doramapimod]
# Summary of the method: as §1
# bafetinib = compound: Cc1ccc(NC(=O)c2ccc(CN3CC[C@H](N(C)C)C3)c(C(F)(F)F)c2)cc1Nc1nccc(-c2cncnc2)n1 [bafetinib]
# Summary of the method: as §1
# [6] = compound: Cc1cccc(CC(=O)N2CCc3c2ccc(-c2cn(C)c4ncnc(N)c24)c3F)n1
# Summary of the method: as §1
# Chain of UniProt Q9HAV4 (Q9HAV4 whole entry, looked up): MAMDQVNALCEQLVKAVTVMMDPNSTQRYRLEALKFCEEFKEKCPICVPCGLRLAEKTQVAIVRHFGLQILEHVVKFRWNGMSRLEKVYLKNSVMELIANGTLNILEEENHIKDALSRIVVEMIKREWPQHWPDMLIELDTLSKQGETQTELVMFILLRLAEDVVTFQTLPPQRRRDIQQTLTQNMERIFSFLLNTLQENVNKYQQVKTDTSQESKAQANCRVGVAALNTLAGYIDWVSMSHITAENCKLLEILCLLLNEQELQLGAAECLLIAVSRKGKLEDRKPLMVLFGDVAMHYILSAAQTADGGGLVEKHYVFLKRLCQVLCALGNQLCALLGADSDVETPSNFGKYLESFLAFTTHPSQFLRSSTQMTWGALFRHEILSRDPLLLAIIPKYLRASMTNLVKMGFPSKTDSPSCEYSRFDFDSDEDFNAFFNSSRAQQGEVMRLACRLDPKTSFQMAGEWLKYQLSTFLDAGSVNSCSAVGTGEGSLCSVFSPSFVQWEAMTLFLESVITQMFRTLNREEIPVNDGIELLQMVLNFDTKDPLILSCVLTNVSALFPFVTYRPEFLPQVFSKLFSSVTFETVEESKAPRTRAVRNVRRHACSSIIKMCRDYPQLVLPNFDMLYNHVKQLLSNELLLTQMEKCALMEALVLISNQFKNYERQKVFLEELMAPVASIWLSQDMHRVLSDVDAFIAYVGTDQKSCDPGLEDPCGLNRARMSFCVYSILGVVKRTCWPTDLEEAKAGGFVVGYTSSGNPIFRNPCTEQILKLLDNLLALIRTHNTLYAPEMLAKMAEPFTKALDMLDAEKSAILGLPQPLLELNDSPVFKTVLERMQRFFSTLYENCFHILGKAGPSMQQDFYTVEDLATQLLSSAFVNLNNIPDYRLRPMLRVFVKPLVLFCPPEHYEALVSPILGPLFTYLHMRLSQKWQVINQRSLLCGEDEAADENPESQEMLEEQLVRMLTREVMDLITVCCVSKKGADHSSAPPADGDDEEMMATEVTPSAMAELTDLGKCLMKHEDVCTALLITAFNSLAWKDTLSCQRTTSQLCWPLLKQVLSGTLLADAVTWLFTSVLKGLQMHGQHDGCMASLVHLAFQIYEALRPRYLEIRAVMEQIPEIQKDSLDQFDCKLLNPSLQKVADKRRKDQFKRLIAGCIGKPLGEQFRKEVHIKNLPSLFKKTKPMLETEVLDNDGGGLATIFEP
# Chain of UniProt Q8IX07 (Q8IX07 whole entry, looked up): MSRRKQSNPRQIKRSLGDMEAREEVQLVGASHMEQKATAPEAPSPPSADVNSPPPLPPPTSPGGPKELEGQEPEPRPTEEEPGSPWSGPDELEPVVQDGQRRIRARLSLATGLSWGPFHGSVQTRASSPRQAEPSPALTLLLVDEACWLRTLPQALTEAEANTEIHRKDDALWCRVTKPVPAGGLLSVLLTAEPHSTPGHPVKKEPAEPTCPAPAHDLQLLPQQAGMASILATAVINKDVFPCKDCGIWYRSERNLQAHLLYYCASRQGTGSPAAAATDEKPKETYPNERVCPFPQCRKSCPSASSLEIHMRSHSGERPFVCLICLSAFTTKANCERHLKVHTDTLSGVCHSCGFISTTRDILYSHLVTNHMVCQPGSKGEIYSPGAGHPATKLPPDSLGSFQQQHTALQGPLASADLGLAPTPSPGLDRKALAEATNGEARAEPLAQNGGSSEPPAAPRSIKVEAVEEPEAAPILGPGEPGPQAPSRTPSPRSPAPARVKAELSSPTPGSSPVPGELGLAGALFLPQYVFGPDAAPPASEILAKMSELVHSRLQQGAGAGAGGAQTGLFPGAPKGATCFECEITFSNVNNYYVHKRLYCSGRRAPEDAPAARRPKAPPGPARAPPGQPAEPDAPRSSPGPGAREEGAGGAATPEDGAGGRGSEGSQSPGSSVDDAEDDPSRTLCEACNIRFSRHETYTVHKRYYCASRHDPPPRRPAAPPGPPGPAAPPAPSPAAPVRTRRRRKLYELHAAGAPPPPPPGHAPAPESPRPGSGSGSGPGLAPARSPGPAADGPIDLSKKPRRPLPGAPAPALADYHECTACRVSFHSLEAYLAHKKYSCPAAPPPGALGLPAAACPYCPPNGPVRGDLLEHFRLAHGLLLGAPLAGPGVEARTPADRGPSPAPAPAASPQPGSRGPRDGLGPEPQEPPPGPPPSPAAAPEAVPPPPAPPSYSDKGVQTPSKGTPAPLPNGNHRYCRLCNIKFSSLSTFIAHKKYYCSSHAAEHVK
# Chain of UniProt Q9NUE0 (Q9NUE0 whole entry, looked up): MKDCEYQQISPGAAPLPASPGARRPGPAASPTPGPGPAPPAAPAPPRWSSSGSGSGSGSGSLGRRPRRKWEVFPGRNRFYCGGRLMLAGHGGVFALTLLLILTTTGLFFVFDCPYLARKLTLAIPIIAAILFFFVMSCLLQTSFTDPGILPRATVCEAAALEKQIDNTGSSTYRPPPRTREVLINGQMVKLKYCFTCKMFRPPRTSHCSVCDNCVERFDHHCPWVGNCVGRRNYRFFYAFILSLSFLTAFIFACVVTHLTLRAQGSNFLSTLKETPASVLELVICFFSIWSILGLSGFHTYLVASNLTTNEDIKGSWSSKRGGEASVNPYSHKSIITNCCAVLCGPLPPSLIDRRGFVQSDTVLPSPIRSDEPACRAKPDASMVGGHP
# Chain of UniProt Q9Y4E6 (Q9Y4E6 whole entry, looked up): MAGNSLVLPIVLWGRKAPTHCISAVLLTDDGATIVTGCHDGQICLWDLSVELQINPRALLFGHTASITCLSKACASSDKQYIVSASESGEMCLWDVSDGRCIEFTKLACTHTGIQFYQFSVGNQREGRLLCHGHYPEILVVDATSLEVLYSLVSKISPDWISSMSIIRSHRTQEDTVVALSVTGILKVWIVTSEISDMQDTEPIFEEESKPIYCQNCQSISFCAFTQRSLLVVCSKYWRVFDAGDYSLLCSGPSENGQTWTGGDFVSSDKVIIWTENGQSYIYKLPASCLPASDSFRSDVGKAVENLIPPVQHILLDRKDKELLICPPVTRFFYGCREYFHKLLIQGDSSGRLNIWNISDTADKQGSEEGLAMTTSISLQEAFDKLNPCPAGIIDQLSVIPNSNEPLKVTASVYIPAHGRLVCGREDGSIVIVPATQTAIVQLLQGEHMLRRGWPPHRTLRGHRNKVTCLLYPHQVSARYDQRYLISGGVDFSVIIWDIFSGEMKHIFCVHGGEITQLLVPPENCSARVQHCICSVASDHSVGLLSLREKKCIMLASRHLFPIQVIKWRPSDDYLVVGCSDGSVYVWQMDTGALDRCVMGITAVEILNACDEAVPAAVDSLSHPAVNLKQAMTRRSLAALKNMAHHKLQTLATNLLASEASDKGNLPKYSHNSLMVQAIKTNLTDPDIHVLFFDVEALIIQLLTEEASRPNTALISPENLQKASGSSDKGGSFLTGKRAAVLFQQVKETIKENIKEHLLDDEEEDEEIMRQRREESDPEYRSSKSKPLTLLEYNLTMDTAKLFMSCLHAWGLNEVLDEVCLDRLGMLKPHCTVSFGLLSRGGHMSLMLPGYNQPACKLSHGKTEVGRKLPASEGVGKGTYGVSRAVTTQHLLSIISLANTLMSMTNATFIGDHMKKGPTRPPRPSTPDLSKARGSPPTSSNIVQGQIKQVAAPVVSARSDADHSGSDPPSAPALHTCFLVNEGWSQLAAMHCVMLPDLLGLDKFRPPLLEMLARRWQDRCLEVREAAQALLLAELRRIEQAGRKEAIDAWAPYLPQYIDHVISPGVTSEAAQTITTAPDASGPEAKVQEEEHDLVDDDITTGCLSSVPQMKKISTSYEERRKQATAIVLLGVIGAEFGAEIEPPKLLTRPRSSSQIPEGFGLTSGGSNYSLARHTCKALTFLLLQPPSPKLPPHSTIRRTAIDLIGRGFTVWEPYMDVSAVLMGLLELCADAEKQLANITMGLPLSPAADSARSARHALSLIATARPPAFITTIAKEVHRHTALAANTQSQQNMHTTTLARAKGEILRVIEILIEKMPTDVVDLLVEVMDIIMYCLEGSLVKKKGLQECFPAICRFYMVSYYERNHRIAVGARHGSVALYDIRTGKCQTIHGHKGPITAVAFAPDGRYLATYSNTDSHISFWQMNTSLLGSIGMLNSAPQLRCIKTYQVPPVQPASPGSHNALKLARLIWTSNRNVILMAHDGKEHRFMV
# Chain of UniProt Q9NZ43 (Q9NZ43 whole entry, looked up): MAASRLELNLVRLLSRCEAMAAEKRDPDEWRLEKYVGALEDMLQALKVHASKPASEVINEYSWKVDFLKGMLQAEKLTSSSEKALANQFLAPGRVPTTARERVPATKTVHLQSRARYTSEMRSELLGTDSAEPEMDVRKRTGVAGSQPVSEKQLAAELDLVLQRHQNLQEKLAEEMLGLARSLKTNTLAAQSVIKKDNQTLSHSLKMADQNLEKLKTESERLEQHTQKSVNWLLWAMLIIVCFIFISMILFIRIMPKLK
# Chain of UniProt Q9UN37 (Q9UN37 whole entry, looked up): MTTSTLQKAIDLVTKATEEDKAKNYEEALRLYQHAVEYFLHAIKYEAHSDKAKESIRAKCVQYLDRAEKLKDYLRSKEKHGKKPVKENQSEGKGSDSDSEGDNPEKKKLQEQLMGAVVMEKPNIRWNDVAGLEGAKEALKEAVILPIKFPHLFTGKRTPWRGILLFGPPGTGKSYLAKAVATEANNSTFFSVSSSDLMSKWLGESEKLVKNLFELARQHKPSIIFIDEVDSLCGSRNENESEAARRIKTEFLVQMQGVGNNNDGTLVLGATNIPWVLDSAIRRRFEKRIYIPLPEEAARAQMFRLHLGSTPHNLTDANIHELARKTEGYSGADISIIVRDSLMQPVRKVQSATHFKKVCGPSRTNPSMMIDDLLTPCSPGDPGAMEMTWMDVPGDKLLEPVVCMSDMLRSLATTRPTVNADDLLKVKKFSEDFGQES
Target,log2 fold change (alvocidib),log2 fold change (Tubastatin A),log2 fold change [1],log2 fold change (defactinib),log2 fold change [2],log2 fold change (encorafenib),log2 fold change [3],log2 fold change (alisertib),log2 fold change [4],log2 fold change (gefitinib),log2 fold change (lapatinib),log2 fold change (pictilisib),log2 fold change (crizotinib),log2 fold change [5],log2 fold change (duvelisib),log2 fold change (gandotinib),log2 fold change (tozasertib),log2 fold change (doramapimod),log2 fold change (bafetinib),log2 fold change [6]
USP16 (UniProt Q9Y5T5),0.004,-0.118,-0.011,0.035,0.008,0.059,0.081,-0.011,-0.003,-0.013,0.003,-0.049,-0.018,0.003,0.049,-0.039,0.006,-0.017,-0.037,0.035
VPS4A (UniProt Q9UN37),-0.004,-0.16,0.025,0.01,-0.1,-0.004,0.138,0,-0.004,-0.025,0.003,-0.034,-0.034,-0.042,-0.012,-0.066,0.007,0.038,0.004,0.056
ZMYM2 (UniProt Q9UBW7),0.076,-0.155,0.003,0.121,-0.021,-0.214,-0.018,-0.077,0.087,0.06,0.028,-0.147,-0.079,0.098,0.028,-0.329,0.046,0.041,-0.024,-0.084
ZMYM1 (UniProt Q5SVZ6),-0.162,-0.098,0.071,-0.035,0.067,0.063,-0.038,-0.008,0.03,0.009,0.101,-0.037,-0.008,-0.25 (active),-0.04,0.226,-0.021,0,-0.097,0.284 (active)
USE1 (UniProt Q9NZ43),0.019,-0.054,-0.002,0.064,0.015,0.067,-0.037,-0.059,0.039,-0.026,-0.035,0.088,-0.057,0.039,-0.056,-0.103,0.011,0.112,-0.019,0.027
ZNF451 (UniProt Q9Y4E5),-0.011,-0.121,0.027,0,-0.014,-0.03,0.07,0.008,-0.012,-0.009,-0.044,-0.054,-0.042,-0.053,0.007,-0.069,-0.045,0.052,-0.074,0.003
ZDHHC18 (UniProt Q9NUE0),-0.09,-0.016,0.222,0.029,-0.044,-0.038,0.042,-0.131,-0.036,-0.069,0.029,0.078,-0.023,-0.017,0.013,-0.149,-0.061,0.054,-0.068,-0.11
VPS18 (UniProt Q9P253),-0.016,-0.106,0.011,-0.057,-0.008,0.019,-0.125,0.005,-0.006,0.006,0.009,-0.017,-0.049,-0.056,-0.04,-0.032,-0.003,-0.004,-0.06,0.047
ZNF318 (UniProt Q5VUA4),0.033,-0.177,0.034,-0.055,-0.002,0.03,0.117,0.03,0.142,0.025,0.031,0.059,0.023,-0.008,0.046,-0.021,-0.019,-0.01,-0.086,0.112
WDR7 (UniProt Q9Y4E6),-0.008,0.008,0,-0.025,0.026,0.092,-0.055,-0.007,-0.01,-0.025,-0.029,-0.037,-0.058,-0.076,-0.008,0.014,-0.012,0.043,-0.04,0.085
USP10 isoform 2 (UniProt Q14694),0.006,-0.118,0.015,0.017,0.021,0.019,0.04,0.012,-0.009,-0.018,-0.01,-0.015,-0.03,-0.024,0.009,-0.046,-0.014,-0.016,-0.014,0.028
ZFPM1 (UniProt Q8IX07),0.014,0.024,-0.022,0,0.007,0.072,-0.009,-0.011,0.018,-0.006,-0.003,-0.008,-0.135,0.009,0.001,-0.079,-0.118,0.023,-0.077,-0.018
WDR41 (UniProt Q9HAD4),-0.061,-0.14,0.021,-0.044,0.017,0.081,-0.121,0.033,-0.047,0.083,0.013,0.099,0.022,-0.037,-0.026,0.149,-0.069,0.241 (active),-0.065,0.126
XPO5 (UniProt Q9HAV4),0.025,-0.184,-0.014,-0.002,-0.019,0.021,0.012,-0.004,0,0.013,-0.042,0,-0.085,-0.041,-0.017,-0.14,0.013,-0.008,-0.006,0.049
WDR36 (UniProt Q8NI36),0.021,-0.102,0.028,-0.018,-0.062,-0.025,0.134,0.008,0.004,-0.03,0.013,-0.008,-0.02,0.024,0.016,-0.097,0.017,0.061,0.005,-0.004
ZFYVE19 isoform 3 (UniProt Q96K21),–,–,–,–,–,–,–,–,-0.006,–,0.114,-0.02,–,–,–,–,–,–,-0.013,–
ZNF845 (UniProt Q96IR2),0.011,-0.149,0.314,-0.001,0.093,–,–,-0.018,0.035,0.035,0.012,-0.013,0.018,-0.069,-0.023,0.015,–,0.16,-0.031,0.017
